About 13,000 (27%) of roughly 48,000 compounds showed an effect of 50% or more. Some of the results follow.
system: Wolbachia pipientis; test: Anti-Wolbachia Cell-Based Screen; assay type: functional; parameters: scale not given: in the data most compounds retested in dose-response had high values; conditions: 5 µM

Compound | Percent Effect [%]
Cc1occc1C(=O)N1C[C@@H](C(=O)N2CCCCO2)C[C@H]2OCC[C@H]21 | -3.518
CCOC(=O)COc1ccc(C(C)=O)c(O)c1 | 95.41
Cn1ccc(CN2CCC(Cc3ccccc3)CC2)cc1=O | 141.3
CC(NC(=O)NCCCn1cccn1)c1cccnc1 (centres undefined) | 14.81
CCOc1ccc(S(=O)(=O)NC(=O)CCC2CCCO2)cc1 (centres undefined) | 0.3257
O=C([C@@H]1C[C@@H]2CCN(C3CCOCC3)C[C@@H]2O1)N1CCOCC1 | 114
Cn1cnnc1S(=O)(=O)C1CCN(S(=O)(=O)C2CC2)CC1 | -4.739
CC(Cn1cccn1)NS(=O)(=O)Cc1ccc(F)cc1 (centres undefined) | 0.5755
CCn1c(C)nnc1CN(C)C1CCN(CCc2ccncc2)C1 (centres undefined) | 1.632
CCC(=O)NCc1ccccc1Cn1ccnc1 | 2.122
Cc1ccnc(NC(=O)c2cc(C)oc2C)c1 | 11.88
COCCC(=O)N[C@H]1CN(c2nc(C)c3c(n2)CCCC3)C[C@@H]1C1CC1 | 40.93
CCC(CO)N(Cc1ccco1)C(=O)c1cccnc1NC (centres undefined) | -5.429
O=C(c1nc2c(s1)CCCN2C(=O)C1CC1)N1CCOCC1 | 0.08995
CCOCCN1CCN(CCC(=O)N2CCCCC2)CC1C (centres undefined) | -8.269
Cc1cccnc1[C@H](C)NC(=O)c1cccc(CC2CCNCC2)c1 | -20.86
CN(Cc1ccsc1)C(=O)c1nc(N2CCCC2)ncc1Cl | -53.64
CS(=O)(=O)c1nccn1CCOc1ccc(F)cc1Cl | 1.333
COc1cc(N2CC[C@@H]3O[C@@H](C(=O)NCCN(C)C)C[C@@H]32)ncn1 | 104.9
CCOc1cc(=O)n2c(c1C(=O)OCc1cccc(C)c1)CCCC2 | 85.47
c1ccc(-c2noc(C3CCN(CCCn4cncn4)CC3)n2)cc1 | -0.715
CCOC(C)c1nc(Cn2cccn2)cs1 (centres undefined) | -9.016
COc1ncc(Cl)c(NCc2ccc(C(=O)N(C)C)cc2)n1 | -9.459
Cc1cc(CN(C)C(=O)c2ccc(Cl)c(S(C)(=O)=O)c2)no1 | -0.7928
Fc1ccc(-c2nnc(CN3CCCC(Cn4cncn4)C3)o2)cc1 (centres undefined) | 112.2
Cc1occc1C(=O)N1CCOCC2(CCN(Cc3nccs3)C2)C1.O=C(O)C(F)(F)F (centres undefined) | -1.117

Compound | Percent Effect [%]
Cc1cccc(CN2CCc3ncnc(N4CCN(C)CC4)c3CC2)n1.O=C(O)C(F)(F)F.O=C(O)C(F)(F)F | 101.7
CC(C)CCCNC(=O)Nc1ccc(Cl)c(C(N)=O)c1 | 118.7
CC(C)CC(=O)N1C[C@@H]2CCN(c3cnccn3)C[C@@H]2C1.O=C(O)C(F)(F)F | 83.3
CC(=O)c1ccc(S(=O)(=O)N2CCOC(Cn3ccnc3)C2)cc1 (centres undefined) | 80.08
c1ccc(OC2CCCC2)c(CNC2CCc3ncnn3C2)c1 (centres undefined) | 12.7
Cc1cccn2cc(CN3CCCC(c4noc(C5CC5)n4)C3)nc12 (centres undefined) | -10.66
Cc1cc(C2CCCN(C(=O)COc3ccccc3F)C2)n[nH]1 (centres undefined) | -9.054
CCCn1ccnc1SCC(=O)NC(Cc1ccccc1)C(C)=O (centres undefined) | 22.6
Cc1oc(-c2ccc(F)cc2F)nc1CN1C[C@@H](C)O[C@@H](C)C1 | 30.19
O=C(O)Cn1nc(C2CC2)c2c(-c3cccs3)ccnc21 | 125.7
O=C(c1scc2c1OCCO2)N1CCOC(CCc2ccccc2)C1 (centres undefined) | -26.43
CCOc1ccc(Cl)cc1CNCCCn1ccnc1 | -4.437
O=C(C[C@@H]1COC[C@H]2CN(C3CCCC3)C[C@@H]12)NCc1cccnc1.O=C(O)C(F)(F)F.O=C(O)C(F)(F)F | 105.3
COCCN1CCO[C@@H]2CN(C(=O)NCc3cccnc3)CC[C@@H]2C1.O=C(O)C(F)(F)F.O=C(O)C(F)(F)F | -7.719
CC(C)Oc1ccc(Cl)c(C(=O)N2CCN(CCO)CC2)n1 | 76.59
Cc1c(C(=O)NCCC(=O)N2CCCC2)oc2c(F)cccc12 | 5.296
Cc1nc2c(C(=O)N[C@H]3C[C@H]4CN(C)CCN4C3)cccc2[nH]1 | 8.866
CC(=O)N1CC[C@H]2CC(=O)N(C3CC3)CC[C@H]2C1 | -2.772
Cc1nn(C)c(C)c1CCC(=O)N1CCCC1Cn1cccn1 (centres undefined) | 11.22
O=C(C1CNCCN1C(=O)CCc1cccnc1)N1CCOCC1 (centres undefined) | 99.11
Cc1nc(CN2CCC3(CC2)CC(=O)N(C)c2ccccc23)cs1.O=C(O)C(F)(F)F | -15.31
COc1ccccc1C(C#N)NC(=O)c1cccc2c1oc(=O)n2C (centres undefined) | -5.303
CN(C)C(CNC(=O)NCc1ccco1)c1cccs1 (centres undefined) | 6.587
O=C(c1ccc(=O)[nH]c1)N1CCCC2(C=Cc3ccccc3O2)CC1 (centres undefined) | -7.084
Cc1cccc(C(=O)NCCS(=O)(=O)Cc2ccccc2)c1 | -4.406
CCn1nc2c(cc1=O)CN(CCOc1ccc(C#N)cc1)CC2 | 2.029

Compound | Percent Effect [%]
CC(C)c1nc2c(n1C)CCN(CC(=O)NCc1ccccn1)C2 | -5.66
CCc1ncc(C(=O)NCCn2c(C)cc(C)nc2=O)cn1 | 5.273
CS(=O)(=O)N1CCC(Oc2cnccn2)CC1 | -17.13
O=C(C[C@@H]1COC[C@H]2CN(C(=O)c3cccnc3)C[C@@H]12)N1CCOCC1.O=C(O)C(F)(F)F | 132.5
CS(=O)(=O)N1CCC2(CC1)COC(COc1cccnc1)C2.O=C(O)C(F)(F)F (centres undefined) | -9.864
O=C(c1ccco1)N1CCCC(c2cc(C(F)F)n3ncnc3n2)C1 (centres undefined) | -11.1
Cc1ccc(C(=O)NC2CCN(C(=O)NCc3ccccn3)CC2)o1 | 118.1
CC(=O)N1CC[C@@]2(O)CCCC[C@H]2[C@@H]1c1ccc2c(c1)OCO2 | 121.2
Cc1n[nH]c(C)c1CNc1ccc(-c2nc(C3CC3)no2)cn1 | 9.439
Cc1ccc(C(=O)N2C[C@@H]3CN(c4ncccn4)C[C@@H]3C2)cc1 | 3.247
CCN(CC)C1(Cc2cc(-c3cccc(O)c3)on2)COC1 | -3.325
CC(=O)c1cccc(OCCCC(=O)N(C)Cc2cnn(C)c2)c1 | -7.913
O=C(NCc1csc(Cc2ccccc2)n1)C1NCCc2[nH]cnc21 (centres undefined) | -10.41
O=C(O)C(F)(F)F.O=C(c1ccco1)N1C[C@@H]2CCN(c3cccnc3)C[C@@H]2C1 | 15.12
COc1cc(C)sc1C(=O)NCCC(=O)N(C)Cc1ccccc1 | -13.22
CC(C)(C)c1ncc(C(=O)NCCNC(=O)c2ccc(O)cc2)s1 | 102.8
N#Cc1ccnc(N2CCN(CC(O)c3ccc(F)cc3F)CC2)c1 (centres undefined) | -23.85
COc1ccc(CN2C[C@@H](CN(C)CCO)[C@@H](CO)C2)cc1Cl | -12.8
COCC1N(C(=O)N2CCOCC2)[C@H]2CC[C@]1(O)CC2 (some centres undefined) | 110.4
CNC(=O)c1cnn2c(C3CCCN3)ccnc12 (centres undefined) | 113.8
COc1cc(CNCc2ccc(C(C)O)cc2)cc2c1OCO2 (centres undefined) | 0.7709
COc1ccccc1N1CCN(Cc2nc(C)c(C)o2)CC1 | -4.949
O=C(Nc1nccs1)NC1CCN(Cc2ccccc2)C1 (centres undefined) | -7.508
CN(CC1Cc2ccccc2CN1C)C(=O)CSc1ccccn1 (centres undefined) | 0.2013
CC(C)n1cnc2c1C(C(=O)N1CCCC1)N(S(C)(=O)=O)CC2 (centres undefined) | -12.38
Cc1cccc(-c2nc(CNC3CCc4ncnn4C3)no2)c1 (centres undefined) | 121.2

Compound | Percent Effect [%]
COCCN1CCCc2sc(C(=O)N3CCCN(C)CC3)nc21.O=C(O)C(F)(F)F | -1.049
CCC(CO)N(Cc1ccccn1)C(=O)c1ccc(CSC)o1 (centres undefined) | 18.24
OCC1N(Cc2ccc(F)cc2)[C@H]2CC[C@]1(O)CC2 (some centres undefined) | 104.7
Cn1cc(CNc2cnn(CC3CCCO3)c2)c(-c2ccncc2)n1 (centres undefined) | 4.968
Cc1ccc(C)c(CNC(=O)NC(C)(C(=O)O)c2ccco2)c1 (centres undefined) | 3.789
COCCn1ccnc1C1CCCN(C(=O)c2cc(F)cc(F)c2)C1 (centres undefined) | 83.8
CCSCCC(C)N(C)C(=O)c1ccc2nncn2c1 (centres undefined) | 5.422
COCCN1CCC(CN(CC2CCCO2)C(=O)Cc2cccs2)CC1 (centres undefined) | 153.6
CCNC(=O)CCC(=O)NC1(c2cccc(Br)c2)CC1 | -12.14
O=C(c1cc(Br)ccc1Cl)N1CCN(Cc2ccco2)CC1 | 8.904
COCCN(Cc1ccc(C)cc1)Cc1c[nH]cn1 | -2.598
COc1ccccc1C1(O)CCCN(C(=O)c2ccnn2C(C)C)C1 (centres undefined) | 100.6
CCOC(=O)NC(CNC(=O)c1cn(C)cn1)CC(C)C (centres undefined) | -4.121
N#Cc1ccc(CS(=O)(=O)NC(=O)c2ccc3c(c2)COC3)cc1 | -4.05
CC(C)CN1CCC2(C=C(C(=O)N(C)C)c3ccccc32)CC1.O=C(O)C(F)(F)F | 90.84
Cc1nn(C)c2nc(N(Cc3nccs3)C3CC3)sc12 | 96.11
COc1ccc(CCNC(=O)CC(NC(N)=O)c2ccccc2)cc1 (centres undefined) | 5.015
N#Cc1cccc(N2CCCC(CO)(CCOc3ccccc3)C2)n1 (centres undefined) | -9.375
O=C(CC1CC2(CCNCC2)c2ccccc21)NCC1CC1 (centres undefined) | 105
[O-][S+](Cc1c(F)cccc1Cl)Cc1nnnn1C1CC1 (centres undefined) | 117.1
CC(O)c1cccc(N2CCC3(CCC(=O)N(C4CCCC4)C3)CC2)n1 (centres undefined) | 47.1
Nc1cc2c(nn1)CCN(C(=O)CCc1ccc3c(c1)OCO3)C2 | -16.52
CCOCCCn1c(NC(=O)c2cnc(C)cn2)nc2ccccc21 | 19.12
Nc1nccc(C2CCCN2CCc2ccccc2)n1 (centres undefined) | 168.1
Cc1nnc2ccc(C(=O)N3CCSC(C)(C)C3)cn12 | -5.569
COCCC(=O)N1CC[C@H]2C(=O)N(c3ccsc3)CCO[C@H]2C1 | -5.602
